# About 79,000 compounds went through this panel and 15% of them were active in at least one assay; those are over-represented in the sample as a whole. Unmarked numbers belong to inactive results. Calls of active or inactive are those of the source. Rule as the data show it: active = growth inhibition above about 70%; inactive = the rest.
# Columns and labels:
# [1] = NCI Yeast Anticancer Drug Screen. Data for the rad50 strain (AID 155);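 also: 0% = growth of vehicle-only cultures of the same strain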; conditions: S. cerevisiae rad50 strain growth inhibition; at 50.0 µM; stronger effect = higher value
# Summary of the method: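 Growth of the mutant yeast was measured after compound exposure and referenced to vehicle-treated cultures.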
# [2] = NCI Yeast Anticancer Drug Screen. Data for the mec2-1 strain (AID 157); conditions: S. cerevisiae mec2-1 strain, at 50.0 µM, stronger effect = higher value
# Summary of the method: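 Growth inhibition is read against vehicle-treated controls after compound exposure of the mec2-1 yeast strain, which is defective in DNA damage repair or cell cycle control.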
# [3] = NCI Yeast Anticancer Drug Screen. Data for the sgs1 mgt1 strain (AID 161);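 also: 0% = growth of cultures given vehicle only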; conditions: S. cerevisiae sgs1 mgt1 strain, at 50.0 µM, stronger effect = higher value
# Summary of the method: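 This yeast growth screen uses a strain with defined DNA-repair lesions; compound-treated growth is compared with vehicle-treated growth.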
# [4] = NCI Yeast Anticancer Drug Screen. Data for the cln2 rad14 strain (AID 165);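 also: 0% = growth equal to vehicle treated cultures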; conditions: S. cerevisiae cln2 rad14 strain, at 50.0 µM, stronger effect = higher value
# Summary of the method: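 Growth inhibition, relative to vehicle-treated controls, is the read-out. The test organism is a yeast strain with defined genetic alterations, cln2 rad14.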
# [5] = NCI Yeast Anticancer Drug Screen. Data for the bub3 strain (AID 167); conditions: S. cerevisiae bub3 mutant strain, at 50.0 µM, stronger effect = higher value
# Summary of the method: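 Whole-cell yeast assay. The mutant strain was incubated with compounds, and growth inhibition was determined by comparison with vehicle-treated cells.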
# [6] = NCI Yeast Anticancer Drug Screen. Data for the mlh1 rad18 strain (AID 175); conditions: S. cerevisiae mlh1 rad18 strain growth inhibition; at 50.0 µM; stronger effect = higher value
# Summary of the method: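 Cells of a genetically altered yeast strain, deficient in DNA damage repair, were treated with compound. Their growth was then compared with that of vehicle-treated cultures to give inhibition.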
SMILES,growth inhibition [1],growth inhibition [2],growth inhibition [3],growth inhibition [4],growth inhibition [5],growth inhibition [6]
CC(=O)C(c1ccccc1)N(CCO)Cc1ccccc1 (stereo unspecified),8.15%,-6%,-5.9%,28.6%,7.45%,1.8%
C=CC1CC(NC(=O)OC)C(=O)O1 (stereo unspecified),1.05%,5.2%,8.45%,-38.1%,14.3%,-3.25%
CC1CC(=O)c2cc3oc(=O)n(C)c3cc21 (stereo unspecified),-3.4%,-4.15%,-6.2%,-20.5%,19.2%,-0.45%
N#Cc1c(F)c(F)c(Oc2c(F)c(F)c(F)c(F)c2F)c(F)c1Oc1c(F)c(F)c(F)c(F)c1F,-1.1%,11%,-11.8%,9%,-0.3%,5.8%
CCN(CC)C(=O)c1cncc(C(N)=O)c1,4.85%,-14.7%,28%,10.8%,12.7%,14.2%
COc1cc(Cl)ccc1NC(=O)COc1ccc(Cl)cc1,4.55%,0.5%,-12.8%,-3.6%,20%,-17.1%
CC/C(C)=N\NC(N)=O,6.85%,6.7%,-29.7%,-16.1%,0.1%,6.9%
COc1c(C(=O)O)ccc(C(=O)NCCCCCN(O)C(=O)CCC(=O)NCCCCCN(O)C(=O)CCC(=O)NCCCCCN(O)C(C)=O)c1OC,-7.25%,4.25%,-5.35%,-24.9%,-0.6%,-28.4%
O=C(Nc1ccc2ccccc2c1)c1ccc(Cl)cc1Cl,-12.1%,14.2%,-0.7%,-2.85%,2.45%,-14.8%
Nc1ccc(C(=O)NCCCC(=O)O)cc1,-1.85%,19.2%,-1.75%,0.85%,-3.75%,-14.6%
CC(=O)C1C(=O)C(=O)N(c2ccc(S(N)(=O)=O)cc2)C1=O (stereo unspecified),-37.3%,1.3%,7.6%,-32.7%,-14.2%,8.05%
C[S+]1C=C(c2ccccc2)SC=C1c1ccccc1 (stereo unspecified),35.2%,32.9%,59.6%,8.3%,47%,55%
O=C(O)CCSC1=CC(=O)C(SCCC(=O)O)=CC1=O,5.35%,-13.2%,-1.4%,-75.7%,4.9%,-15.2%
O=C1CSC(C(N=Nc2ccc(Cl)cc2)c2nc3ccccc3[nH]2)=N1 (stereo unspecified),-50.6%,-26.3%,-43.1%,-18.1%,-42.6%,-46.7%
Cc1ccc(NC(=S)SCc2ccc(Cl)c(Cl)c2)cc1Br,29.3%,-6.45%,10.2%,15%,0.3%,13.8%
Cc1ccc(C(=O)NNC(=O)c2ccc3ccccc3c2)cc1,-15.4%,-19.4%,7%,10.2%,-16.6%,-12.9%
CC1CN=C(c2ccccn2)C(c2ccccn2)=N1 (stereo unspecified),4.85%,6.6%,14.5%,-1.1%,17.4%,10.2%
CC(=O)OC(C)C1CCCC1OC(C)=O (stereo unspecified),-3.95%,9.2%,-9.95%,5.75%,-15.1%,-22.5%
CCCCCCCCCCCCCCCC(=O)NC(CCCCN)C(=O)NC(CCCCN)C(=O)OCC (stereo unspecified),77.9% (active),97% (active),68.9%,94.5% (active),47.4%,65.5%
Cc1ccc2nc(-c3cccc([N+](=O)[O-])c3)c(N=O)n2c1,-0.7%,4.35%,1.05%,-14.9%,2.1%,21.2%
O=C(/C=C(/CC(O)(c1ccccc1)c1ccccc1)Nc1ccccc1)c1ccccc1,10.3%,-2.7%,-6.4%,2.35%,-1.2%,-2.1%

SMILES,growth inhibition [1],growth inhibition [2],growth inhibition [3],growth inhibition [4],growth inhibition [5],growth inhibition [6]
CC(O)CNC(=O)C(C)Oc1ccc(OCC2CCCCC2)cc1 (stereo unspecified),-2.8%,-12.9%,6.65%,-9.7%,-53.7%,-15.9%
CCCCN(CCCC)CC(O)c1cc(-c2ccccc2)nc2c(O)cccc12 (stereo unspecified),-28.6%,22.4%,-18.2%,-14.4%,3.6%,-12.2%
COc1ccc(C2c3cc4c(cc3OC(N3CCOCC3)C2C)OCO4)c(OC)c1OC (stereo unspecified),2.45%,5.4%,14%,-1.1%,11.8%,21.7%
S=C(S)NCNC(=S)S.[Zn+2],1.65%,12.2%,26.1%,-64.2%,28.2%,29.4%
N#Cc1nc(C2=C(Cl)c3ccccc3OC2)[nH]c1C#N,40%,42.9%,46.5%,56.5%,50.6%,31.8%
NC(CSS(=O)(=O)c1ccccc1)C(=O)O (stereo unspecified),4%,-37.5%,-0.75%,0.5%,-10.6%,0.3%
CCCCCSc1nc2c([nH]1)c(=O)n(C)c(=S)n2C,14.5%,-6.35%,1.95%,-8.8%,0.6%,-15.6%
CCOC(=O)c1ccc(NC(=S)Nc2ccccc2S)cc1,16.4%,16.4%,22.9%,9.35%,10.1%,11.9%
c1ccc([P+](c2ccccc2)(c2ccccc2)C2c3ccccc3CCc3ccccc32)cc1,99.6% (active),99.8% (active),99.5% (active),99.5% (active),99.4% (active),99.6% (active)
O=C1/C(=C/c2ccc(C(=O)O)cc2)CNC/C1=C\c1ccc(C(=O)O)cc1,-7.4%,-14.9%,-3.05%,-15.4%,3.8%,-11.8%
CSc1nc2nc[nH]c(=O)c2[nH]1,-3.55%,-11.6%,-5.75%,-14.1%,-5.35%,-2.5%
Fc1ccc(-c2nc3ccccc3[nH]2)cc1,-9.6%,23.9%,-1.2%,-8.4%,-4.4%,-7.05%
O=C(Nc1ccc(Cl)c(Cl)c1)OCCN1CCOCC1,82.3% (active),97.2% (active),94% (active),67.2%,91.2% (active),92.8% (active)
ON(C(=S)Nc1ccccc1)c1ccccc1,20.9%,12.8%,21.1%,-13.7%,8.3%,15.9%
CCC1C(=O)N(C)c2ccccc21 (stereo unspecified),-2.15%,-9.6%,-10.1%,1.55%,-19.3%,13.2%
CCOC(=O)C(=[N+]=[N-])C(=O)CN1C(=O)C2CC(C)=C(C)CC2C1O (stereo unspecified),-18.8%,1.15%,-4.45%,1.85%,-10.8%,16.9%
Nc1ccc(S(=O)(=O)NC(=O)c2ccccc2)cc1,12.8%,-7%,10.1%,-26.9%,-3%,0.2%
N#Cc1[nH]cnc1N,-6.95%,-5.95%,-11.3%,-37.5%,7.15%,4.3%
CCOc1c(N=Nc2cccc([N+](=O)[O-])c2)c(C)nn1C(N)=S,-42.2%,-34.1%,-7.85%,-28.9%,-3.35%,-16%
CCCCC(CC)CC#N (stereo unspecified),6.15%,-20.1%,21.1%,6.05%,-4.35%,10.7%
